Experimental findings from PubChem BioAssay (Tox21) are described below.

Results filed as inconclusive are left out. Unmarked numbers belong to inactive results. Calls of active or inactive are those of the source. The call rests on the fitted dose curve; in most records, active means well fitted cell-killing curve with a large enough effect in the repeat runs; inconclusive means weak or mixed curves, or effect the other way; inactive means flat fitted curve, though single readings scatter.
On the % scale 0 is the no-effect control and ±100 the full control effect; potency means the concentration at half of the fitted maximal effect.

The experiment is described as follows: cAMP Responsive Elements (CRE) small molecule agonists, cell-based qHTS assay: qHTS cell viability counter screen (AID 2060914). Further: nearly all actives have a fitted effect of over 50% in size. The note with it: CRE-bla HEK293T viability, CellTiter-Glo luminescence, 5 h; series mostly up to 92.4 µM; activity change, negative = cytotoxicity: at the top concentration. The source says:
National Center for Advancing Translational Sciences [NCATS]
Division of Preclinical Innovation [DPI]
U.S. Environmental Protection Agency [EPA]
National Institutes of Environmental Health Sciences [NIEHS]
National Toxicology Program [NTP]
U.S. Food and Drug Administration [FDA]
CREB (cyclic-AMP Responsive Element Binding Protein) is a cellular transcription factor. It binds to certain DNA sequences called cAMP Responsive Elements (CRE) and regulates the transcription of the genes. […] This cell line can be used to find agonists/antagonists of the cyclic AMP signaling pathway. The activation of the report gene under culture conditions can be detected by fluorescence intensity. This cell line has been used to screen the Tox21 10K compound library to identify agonists that induce oxidative stress. The cytotoxicity of the Tox21 compound library against the CRE-bla cell line was tested in parallel by measuring the cell viability using CellTiter-Glo assay (Promega, Madison, WI) in the same wells.
Tox21 Assay Protocol Summary:
CRE-bla Hek 293T cells were suspended in assay medium (DMEM containing 10% dialyzed FBS, 0.1 mM NEAA, 1 mM sodium pyruvate and 25 mM HEPES) and dispensed at 2,000 cells/5 uL /well into 1536-well black wall/clear bottom plates using a Multidrop Combi (ThermoFisher Scientific, Waltham, MA) dispenser. After the assay plates were incubated at 37 C/5% CO2 for 18 hrs, 23 nL of compounds dissolved in DMSO, positive controls or DMSO only was transferred to the assay plate by a pintool workstation (Kalypsys, San Diego, CA). After the plates were incubated at 37 C/5% CO2 for 3 hrs, 1 uL of LiveBLAzer B/G FRET substrate (Invitrogen, Carlsbad, CA) was added to each well using Bioraptr Flying Reagent Dispenser (FRD, Aurora Discovery, San Diego, CA). The plates were incubated at room temperature for 2 h, then fluorescence intensities were measured using an Envision plate reader (PerkinElmer, Shelton, CT) at Excitation 405nm, Emission 460nm and 530nm. The % activity was determined from the ratio of 460nm/530nm. For cell viability readout that measures cytotoxicity, 4 uL /well of CellTiter-Glo reagent was added into the assay plates using Bioraptr FRD. After 30 min incubation at room temperature, the luminescence intensity in the assay plates was measured using a ViewLux (PerkinElmer, Shelton, CT) plate reader.
In the case of `CC1(C)CC(OC(=O)CCCCCCCCC(=O)OC2CC(C)(C)NC(C)(C)C2)CC(C)(C)N1`, the activity change, negative = cytotoxicity was 1.68% [at 18.9 µM].
As for `C[C@@H]1C[C@H]2[C@@H]3CCC4=CC(=O)C=C[C@]4(C)[C@@]3(F)[C@@H](O)C[C@]2(C)[C@@]1(O)C(=O)COP(=O)(O)O`, the “activity change, negative = cytotoxicity” value was 0.41%.
For `O=C(O)c1cc(Cl)cc([N+](=O)[O-])c1Cl`, the “activity change, negative = cytotoxicity” value is 7.91%.
On to `C=CC(=O)OCCCC`, for which the Potency result is “inactive”.
In the case of `COc1cc2c(c(OC)c1OC)-c1ccc(OC)c(=O)cc1[C@@H](NC(C)=O)CC2`, the Potency entry is “inactive”.
For `CC/C=C\C#N`, the “activity change, negative = cytotoxicity” value is -1.35%.
Still for that read-out and setting: in the case of `CCCCCCCCCCC(=O)O` it was -10.2%.
Same read-out and setting: then `COc1ccccc1C=O`, with 0.373%.
Regarding `CC(C)C(=O)Nc1ccc([N+](=O)[O-])c(C(F)(F)F)c1`, the Potency result is “inactive”.
Still for that read-out and setting: in the case of `CC[N+](CC)(CC(=O)Nc1c(C)cccc1C)Cc1ccccc1` it was “inactive”.
In the case of `CCc1cc(Cl)c(OC)c(C(=O)NC[C@@H]2CCCN2CC)c1O`, the “activity change, negative = cytotoxicity” value is 1.22% [at 42.5 µM].
On the same count and under the same terms, then `CCN(CC)CC`, with -1.77%; and `CCCCCCCCCCCC[N+](C)(C)CCCCCCCCCCCC`, with 0.495%; and `Cc1[nH]c(=O)c(C#N)cc1-c1ccc2nccn2c1`, with 1.81% [at 42.5 µM].
For `CCCCCCCC[P+](CCCCCCCC)(CCCCCCCC)CCCCCCCC`, the Potency was 21.6 µM (active).
In the case of `C=CCOCC(O)CO` (stereo not given), the “activity change, negative = cytotoxicity” value was -0.61%.
Consider `CN(C)c1ccc(C(c2ccccc2)c2ccc(N(C)C)cc2)cc1`, for which the “activity change, negative = cytotoxicity” value is -16.7%.
The same measure, in the same setting: then `CN1CCC(=C2c3ccccc3C=Cc3ccccc32)CC1`, with 1.44% [at 42.5 µM].
On the same count and under the same terms, then `NCCc1cnc[nH]1`, with 11% [at 42.5 µM].
With `O=C1CC2(CCCC2)CC(=O)N1CCCCN1CCN(c2ncccn2)CC1`, the Potency entry was “inactive”.
On to `CCCCOCCOC(=O)COc1nc(Cl)c(Cl)cc1Cl`, for which the “activity change, negative = cytotoxicity” value was 4.62%.
Consider `Nc1cc(S(=O)(=O)O)cc2cc(S(=O)(=O)O)cc(O)c12`, for which the Potency result was “inactive”.
With `CCC1NC(=O)c2cc(S(N)(=O)=O)c(Cl)cc2N1` (stereo not given), the “activity change, negative = cytotoxicity” value is -4.87% [at 42.5 µM].
The same measure, in the same setting: then `CCN(CC)CCNC(=O)c1ccc(NC(C)=O)cc1`, with 8.14% [at 42.5 µM]; and `c1cc[nH]c1`, with 14.6%; and `NC(Cc1c[nH]c2ccccc12)C(=O)O` (stereo not given), with 12.7% [at 42.5 µM].
Consider `C=CCCC`, for which the “activity change, negative = cytotoxicity” value is 0.91%.
The same measure, in the same setting: in the case of `CC(C)(C)C1CCC(=O)CC1` it was -3.36%; in that of `C[C@@H]1CCC[C@H](C)N1`, 6.19% [at 42.5 µM]; in that of `CCCOCCC`, 1.31%.
Turning to `O=c1c(O)c(-c2ccc(O)cc2)oc2cc(O)cc(O)c12`, the Potency entry was “inactive”.
With `CC1(C)OC[C@@H](COC(=O)CCc2ccc(OC[C@@H](O)CNCCNC(=O)N3CCOCC3)cc2)O1`, the “activity change, negative = cytotoxicity” value was -0.952% [at 42.5 µM].
As to `CCCCCC/C=C/CCCCCCCC(=O)O`, the Potency entry was “inactive”.
Take `Cc1cc(SC2=C(O)C[C@@](CCc3ccc(N)cc3)(C(C)C)OC2=O)c(C(C)(C)C)cc1CO`: the “activity change, negative = cytotoxicity” value was 8.21%.
As to `Cc1ccnc2ccccc12`, the “activity change, negative = cytotoxicity” value was -0.341%.
As for `COC(=O)c1ccccc1C`, the “activity change, negative = cytotoxicity” value was -3.06%.
As for `Nc1ccc(S(=O)(=O)O)cc1`, the “activity change, negative = cytotoxicity” value was 11.1%.
On the same count and under the same terms, then `Cc1cccc(NC(=S)N(C)C)c1`, with 0.517%.
Still for that read-out and setting: then `Cc1ccccc1OCC(O)CO` (stereo not given), with -4.35% [at 42.5 µM]; and `CC(C)NC(=O)c1ccc(C=O)cc1`, with 0.0667% [at 42.5 µM].
